The list is not random: actives were taken first. Their share in the collection is about 13%.
LMNA splice mod = qHTS Assay for Modulators of Lamin A Splicing | HeLa LMNA splicing GFP/RFP minigene ratio, 48 h | Potency, µM (top dose mostly 46.1 µM), most hits filed as inhibitors | 200,000 tested, 0.01% active | AID 1487, 2009; active = well fitted inhibition curve with a large enough effect in the signal ratio, with a control signal flat, not every such curve was filed as active; inconclusive = small, poorly fitted or top-dose-only effect, or effect the other way, or a change in a side signal; the % refers to the signal ratio
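S3 HeLa cells stably expressing lamin A-EGFP splicing minigene plus DsRed2, 600 cells/well, 48 h compound exposure at 37C. Laser-scanning cytometry; analysed as GFP (500-530 nm)/RFP (575-640 nm) total intensity ratio; 0.5% DMSO vehicle.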
Sfp inh = qHTS Assay for Inhibitors of Bacillus subtilis Sfp phosphopantetheinyl transferase (PPTase); AID 1490, 2009; Biochemical Sfp PPTase activity, qHTS; Potency, µM, hits mostly inhibitors; 310,000 tested, 3.5% active;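 note: the enzyme is Sfp with the accession as filed and its product quenches rhodamine fluorescence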
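Fluorescence-quenching assay: 15 nM Sfp-PPTase preincubated 15 min at room temperature with compound, then 5 uM rhodamine-CoA and 12.5 uM BHQ-2-labelled YbbR peptide added. Fluorescence (ex 525/em 598 nm) read at start and after 30 min; difference gives rate.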
G9a inh = qHTS Assay for Inhibitors of Histone Lysine Methyltransferase G9a | Histone-lysine N-methyltransferase EHMT2 (Homo sapiens), Q96KQ7 | G9a H3K9 monomethylation, AlphaScreen, 2 h | Potency, µM (highest dose often 102 µM), most hits filed as inhibitors | 350,000 tested, 8.8% active | AID 504332, 2011; note: nearly all actives have a fitted effect of over 75% in size
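Chemiluminescent proximity detection of H3K9 monomethylation, read after 10 min bead incubation in the dark. Reaction: 20 nM G9a, 500 nM biotin-H3K9 peptide, 20 uM SAM cofactor, 2 h, room temperature, following 15 min enzyme-compound preincubation.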
miR-21 reporter = qHTS Assay for Modulators of miRNAs and/orActivators of miR-21. 340,000 tested, under 10 active. HeLa miR-21 FLuc reporter, luciferase, 48 h. AID 2288, 2010. Potency, µM (titrated, usually from 38.3 µM), actives largely listed as activators;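 note: miR-21 action dims this reporter so a rising signal means less miR-21 action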
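Compounds were titrated across several concentrations (up to approximately 40 uM) and incubated 48 hours with HeLa miR-21-FLuc reporter cells (miR-21 target sequence downstream of FLuc, endogenous miR-21). Readout was firefly luciferase luminescence after lytic detection reagent.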
KDM4E inh = qHTS Assay for Inhibitors of Human Jumonji Domain Containing 2E (JMJD2E); Lysine-specific demethylase 4E (Homo sapiens), B2RXH2; JMJD2E catalytic domain, FDH-coupled NADH fluorescence (FDH is formaldehyde dehydrogenase); Potency, µM (series often up to 57.1 µM), usual class: inhibitors; 230,000 tested, 1.6% active; active = well fitted inhibition curve with a large enough effect, not every such curve was filed as active; inconclusive = small, poorly fitted or top-dose-only effect, or another doubt; inactive = no such curve, though single readings can be large or run the other way; note: nearly all actives have a fitted effect of over 50% in size
ALDH1A1 block = qHTS Assay for Inhibitors of Aldehyde Dehydrogenase 1 (ALDH1A1); Purified ALDH1A1, NADH fluorescence, propionaldehyde substrate; Potency, µM (doses to about 75.3 µM), most hits filed as inhibitors; 220,000 tested, 7.3% active; active = well fitted inhibition curve with a large enough effect, not every such curve was filed as active; inconclusive = small, poorly fitted or top-dose-only effect, or another doubt; inactive = no such curve, though single readings can be large or run the other way
Target sequence (P00352 whole entry, looked up): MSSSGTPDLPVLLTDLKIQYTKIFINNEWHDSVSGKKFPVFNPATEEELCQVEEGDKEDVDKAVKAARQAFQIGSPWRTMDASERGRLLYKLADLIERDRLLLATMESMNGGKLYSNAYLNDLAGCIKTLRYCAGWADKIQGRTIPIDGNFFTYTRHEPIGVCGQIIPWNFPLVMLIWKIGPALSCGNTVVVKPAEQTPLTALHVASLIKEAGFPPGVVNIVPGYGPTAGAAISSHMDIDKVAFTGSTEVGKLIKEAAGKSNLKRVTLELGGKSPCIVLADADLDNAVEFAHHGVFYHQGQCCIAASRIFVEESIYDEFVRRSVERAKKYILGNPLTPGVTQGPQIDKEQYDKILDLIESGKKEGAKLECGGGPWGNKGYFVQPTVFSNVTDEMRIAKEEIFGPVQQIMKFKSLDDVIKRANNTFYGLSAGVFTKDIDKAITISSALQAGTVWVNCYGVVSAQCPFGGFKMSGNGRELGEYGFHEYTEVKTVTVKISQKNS
Numbers stand for hits; [ ] = dose if it differs, or a comment. Unless noted, calls come from the whole dose curve; as a rule, active = well fitted curve in the direction sought with a large enough effect; inconclusive = small, poorly fitted or top-dose-only effect, or another doubt; inactive = no such curve, though single readings can be large; an effect the other way counts as inactive or inconclusive.

For CC(=O)c1cc2c(cc1NC(=O)CN1CCCCC1C)OCO2 (stereo unspecified) the results were LMNA splice mod inactive, Sfp inh inactive, G9a inh 13µM, miR-21 reporter inactive, KDM4E inh inconclusive and ALDH1A1 block inconclusive.
`CC1N(O)C(c2ccc(Cl)cc2Cl)N(O)C1(C)C` (stereo unspecified) gave LMNA splice mod inconclusive, Sfp inh inactive, G9a inh inactive, miR-21 reporter inactive, KDM4E inh inconclusive and ALDH1A1 block 14.1µM.
CCC(C)(C)n1nnnc1C(c1ccc(O)c(OC)c1)N1CCN(c2nc3ccccc3s2)CC1 (stereo unspecified) was read as LMNA splice mod inconclusive, Sfp inh 40µM, G9a inh 2.5µM, miR-21 reporter inactive, KDM4E inh inactive and ALDH1A1 block inactive.
C(=N\Nc1ccccn1)/c1c[nH]c2ccccc12 was read as Sfp inh inconclusive, G9a inh inactive, miR-21 reporter inactive and KDM4E inh inactive.
For Cc1cccc2nc(=S)n(C(=O)c3ccco3)n12 the results were LMNA splice mod inactive, Sfp inh 16µM, G9a inh inactive[2.33 µM], miR-21 reporter inactive, KDM4E inh inactive and ALDH1A1 block 4.7µM.
CCCCNCCOCCOc1ccc(F)cc1 was read as LMNA splice mod inactive, Sfp inh inactive, G9a inh 11µM, miR-21 reporter inactive, KDM4E inh inactive and ALDH1A1 block inactive.
For CCOC(=O)c1sc2nc3n(c(=O)c2c1C)CCCCC3 the results were LMNA splice mod inactive, Sfp inh inactive, G9a inh inactive, miR-21 reporter inactive, KDM4E inh inactive and ALDH1A1 block inconclusive.
For CCCCn1c(N)c(N(CC(C)C)C(=O)C2CCN(S(=O)(=O)c3ccc(C)cc3C)CC2)c(=O)[nH]c1=O the results were G9a inh inactive.
Screening CCOc1ccc(NS(=O)(=O)c2ccc3c(c2)NC(=O)CCS3)cc1 returned LMNA splice mod inactive, G9a inh inactive and miR-21 reporter inactive.
C(=N\Nc1nc(-c2ccccc2)cs1)/c1ccco1 was read as LMNA splice mod inactive, Sfp inh inconclusive, G9a inh 13µM, miR-21 reporter inactive, KDM4E inh inconclusive and ALDH1A1 block inactive.
`C=CCn1c(O)c(C=Nc2ccccc2)sc1=S` gave LMNA splice mod inactive, Sfp inh inactive, G9a inh 50µM, miR-21 reporter inactive, KDM4E inh inactive and ALDH1A1 block inconclusive.
`COc1cccc(N2CCN(C(=O)c3ccc(=O)oc3)CC2C)c1` (stereo unspecified) gave LMNA splice mod inactive, Sfp inh 35.5µM, G9a inh inconclusive, miR-21 reporter inactive, KDM4E inh inconclusive and ALDH1A1 block inconclusive.
For Cc1cc(-c2ccccc2)c(C#N)c(=S)[nH]1 the results were LMNA splice mod inactive, Sfp inh 28µM, G9a inh 1.3µM, miR-21 reporter inactive, KDM4E inh inactive and ALDH1A1 block 7.9µM.
For COc1cc(-c2cc(N)n(S(=O)(=O)c3ccccc3)n2)cc(OC)c1OC the results were LMNA splice mod inactive, Sfp inh inactive, G9a inh inactive, miR-21 reporter inactive, KDM4E inh inactive and ALDH1A1 block inactive.
Cc1cc(-c2csc(N)n2)c(C)n1-c1ccc(Cl)c(Cl)c1 was read as LMNA splice mod inactive, Sfp inh inactive, G9a inh 20µM, miR-21 reporter inactive, KDM4E inh inactive and ALDH1A1 block inactive.
Screening CC(C)OCCCNC(=O)Cc1ccc(NC(=O)N2CCCCc3ccccc32)cc1 returned LMNA splice mod inconclusive, G9a inh inactive and miR-21 reporter inactive.
For COc1cccc(N2CCN(c3nc(C)cc(=O)[nH]3)CC2)c1 the results were Sfp inh inactive, G9a inh inactive and miR-21 reporter inactive.
Screening O=C(Nc1ncccc1O)c1ccc(NS(=O)(=O)c2ccc3[nH]c(=O)[nH]c3c2)cc1 returned G9a inh 71µM.
`Oc1ccc2c(c1)OC(c1ccc(O)c(O)c1)C(O)C2` (stereo unspecified) gave LMNA splice mod inconclusive, Sfp inh inconclusive, KDM4E inh 16µM and ALDH1A1 block inconclusive.
CCOC(=O)C1=C(N)OC2=C(C(=O)CC(C)(C)C2)C1c1ccco1 (stereo unspecified) was read as LMNA splice mod inactive, Sfp inh inactive, G9a inh 22µM, miR-21 reporter inactive, KDM4E inh inactive and ALDH1A1 block inactive.
Screening O=S(=O)(c1ccccc1)N1CCC2(CCCN(Cc3ccccc3)C2)CC1 returned Sfp inh inactive, G9a inh inactive[12.7 µM] and ALDH1A1 block inactive.
Screening C[C@@](N)(C(=O)O)c1ccc(P(=O)(O)O)cc1 returned Sfp inh inactive, KDM4E inh inconclusive and ALDH1A1 block inactive.
`CC(=O)N1CCCc2cc(S(=O)(=O)NC(C(=O)NC3CCCCC3)C(C)C)ccc21` (stereo unspecified) gave LMNA splice mod inconclusive, Sfp inh inactive, G9a inh 35µM, miR-21 reporter inactive, KDM4E inh inactive and ALDH1A1 block 7.1µM.
For CCOC(=O)c1sc(NC(=O)c2cc(-c3ccc(F)cc3)on2)c(C(=O)OCC)c1C the results were G9a inh inactive and miR-21 reporter inactive.
Screening Cc1ccc(O)c(C(=O)c2cnn(C(=O)Cc3csc(C)n3)c2)c1 returned LMNA splice mod inactive, Sfp inh inactive, G9a inh inactive, miR-21 reporter inactive, KDM4E inh inactive and ALDH1A1 block 1.1µM.
`O=C(c1ccccc1)c1ccc(N2CCOCC2)c(NC(=O)c2ccco2)c1` gave LMNA splice mod inactive, Sfp inh inactive, G9a inh inconclusive, miR-21 reporter inactive, KDM4E inh inactive and ALDH1A1 block 32µM.
For Cc1ccc2nc(Cl)c(C3CC(c4ccco4)=NN3S(C)(=O)=O)cc2c1 (stereo unspecified) the results were Sfp inh inactive, miR-21 reporter inactive and KDM4E inh inactive.

Screening results: PubChem BioAssay, National Center for Advancing Translational Sciences (NCATS)
